The experiment has as its target Muscarinic acetylcholine receptor M1 (Rattus norvegicus) (UniProt P08482). The experiment is described as follows: Counterscreen Concentration-Response Assay for Antagonists of the Neuropeptide S Receptor: Muscarinic Receptor Calcium Signal Transduction. The source says:
NIH Chemical Genomics Center [NCGC] NIH Molecular Libraries Probe Production centers Network [MLPCN] MLPCN Grant: X01-DA026210-01 Assay Submitter (PI): Heilig, Markus Alexander NCGC Assay Overview: Neuropeptide S receptor (NPSR), previously known as GPR154, is a recently de-orphanized G protein coupled receptor. Its endogenous ligand is the 20 amino acids peptide Neuropeptide S (NPS). […] NPS and its receptor are found in various tissues. Specifically they are highly expressed in brain areas that have been implicated in modulation of arousal, stress and anxiety. […] This change in intracellular calcium can be detected using a calcium indicator dye on a calcium imaging plate reader system (FDSS). […]
NCGC Assay Protocol Summary: A Chinese hamster ovary (CHO) cell line stably expressing muscarinic acetylcholine M1 receptor (CHO-M1) was obtained from ATCC and maintained in F-12 Kaighn's media (Invitrogen, Carlsbad, CA, 21127) supplemented with 10 % FBS, 100 units/ml penicillin, 100 ug/ml streptomycin and 250 ug/ml geneticin at 37C, 5% CO2 in a humidified atmosphere. […] The assay was performed on a FDSS-7000 kinetic plate reader in 1536-well format. The maximums of kinetic fluorescence responses were converted into text files using the instrument's software data export utility. […] AC50 values were determined from concentration-response data modeled with the standard Hill equation. […]
(Counterscreens check selectivity or assay interference.)

The values below come from PubChem BioAssay AID1492 (National Center for Advancing Translational Sciences (NCATS), 2009).

Inconclusive results are not listed. Active and inactive are the calls of the source. Calls come from the whole dose curve; as a rule, active = well fitted inhibition curve with a large enough effect; inconclusive = small, poorly fitted or top-dose-only effect; inactive = flat fitted curve, though single readings scatter.

For `O=c1[nH]c(=O)n(CCC2=CCCCC2)c(O)c1C=NC1CCN(Cc2ccccc2)CC1`, the result was inactive.
